From PubChem
Only some compounds are listed: those with a hit (about 31% of all), similar ones and a draw of the others.
CYP2C19 inhib – human CYP2C19 inhibition. inhibition, % at 5 µM. CYP2C19 Supersomes, luciferin-H EGE luminescence, 30 min. 96,000 tested, 21% active;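 active means CYP2C19 inhibition above a set limit at 5 µM in the primary screen, cut at about 50% in these data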;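 further: plate controls were negative control wells for no effect and 2.5 mM tranylcypromine positive control for full effect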
PLAP activator – activates human placental alkaline phosphatase | purified PLAP enzyme, luminescent substrate read-out; stronger effect = higher value | activation fold at 20 µM | 96,000 tested, 1.2% active | AID 696; in the data active means activation fold above about 2
CYP2C9 act – CYP2C9 (human) activation; P11712; recombinant CYP2C9, luciferin-H conversion, luminescence; stronger effect = higher value; factor 1 = untreated enzyme, 0 = blocked; activation factor at 5 µM; 96,000 tested, 1.4% active; AID 1024;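 active means activation factor of 2 or more for CYP2C9 at a 5 µM dose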;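 further: 0 = sulfaphenazole-blocked wells and 1 = vehicle-only wells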
Target sequence (P11712 whole entry, looked up): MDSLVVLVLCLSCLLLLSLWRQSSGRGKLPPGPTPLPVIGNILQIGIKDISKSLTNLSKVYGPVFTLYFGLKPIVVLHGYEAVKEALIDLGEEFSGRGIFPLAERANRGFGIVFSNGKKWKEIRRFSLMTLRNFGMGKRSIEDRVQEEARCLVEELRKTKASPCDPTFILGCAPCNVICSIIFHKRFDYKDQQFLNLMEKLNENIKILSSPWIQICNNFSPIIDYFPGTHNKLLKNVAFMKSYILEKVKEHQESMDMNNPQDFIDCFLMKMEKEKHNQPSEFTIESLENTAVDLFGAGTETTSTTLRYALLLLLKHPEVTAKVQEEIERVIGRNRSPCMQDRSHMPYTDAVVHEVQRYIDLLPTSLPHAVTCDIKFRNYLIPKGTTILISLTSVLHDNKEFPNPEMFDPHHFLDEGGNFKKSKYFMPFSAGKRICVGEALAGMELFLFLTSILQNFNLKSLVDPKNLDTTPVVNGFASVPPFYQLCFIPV
CYP2C9 inhib – inhibitors of human CYP2C9; AID 777; 96,000 tested, 20% active; inhibition, % at 5 µM; P11712; CYP2C9 Supersomes, luciferin-H conversion, luminescence;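 active means blocking of liver enzyme CYP2C9 beyond about 50% at 5 µM, limit read from the data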
CYP2C19 activ – activators of human cytochrome P450 2C19. activation factor at 5 µM. recombinant CYP2C19, luciferin-H EGE luminescence; stronger effect = higher value; 0 = fully inhibited enzyme, 1 = untreated enzyme. P33261. AID 1025. 96,000 tested, under 10 active;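 active means activation factor of at least 2 at 5 µM in the primary screen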;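 further: 0 = wells with 2.5 mM tranylcypromine and 1 = vehicle-only wells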
Numbers without * were called inactive.

SMILES	CYP2C19 inhib	PLAP activator	CYP2C9 act	CYP2C9 inhib	CYP2C19 activ
COc1ccc(NC(=O)CSc2nc3c(c(=O)n2-c2ccc(F)cc2)SCC3)c(OC)c1	73*	1.2	0.2	80*	0.3
COc1ccc(NC(=O)CSc2[nH]c(=O)cc(C)c2C#N)cc1OC	34	0.9	0.7	33	0.7
COc1ccc(S(=O)(=O)N(C)c2ccc(OCC(=O)Nc3cc(C)on3)cc2)cc1	44	0.8	0.6	40	0.6
CCOC(=O)c1cccc(NC(=O)CN2CCN(c3ccc(OC)cc3)CC2)c1	54*	1.7	0.3	73*	0.5
Cc1cnc(NC(=O)C2COc3ccccc3O2)s1 (stereo unspecified)	67*	1	0.8	18	0.3
COc1cc2c(C#N)c(N3CCN(c4ccccc4OC)CC3)nc(N)c2c(N)n1	100*	1.8	0.3	68*	0
CC(C)N1C(=O)C2C(C(=O)NC3CCCCC3)C3C=CC2(O3)C1C(=O)NC1CCCCC1 (stereo unspecified)	-1	1	1	-2	1
COC(=O)c1ccccc1NC(=O)NCc1ccco1	31	1.3	0.9	8	0.7
COc1ccc2cc(CN(CCCN3CCOCC3)Cc3nnnn3C3CCCCC3)c(=O)[nH]c2c1	39	1.9	0.9	7	0.6
COc1cccc(C2CC(c3c(Cl)cccc3Cl)n3nc(N)nc3N2)c1 (stereo unspecified)	19	1.1	0.9	9	0.8
N#Cc1c(NC(=O)CSc2ncn(-c3ccccc3)n2)sc2c1CCCC2	81*	0.9	0.1	90*	0.2
Cc1cc(C=C(C#N)C#N)c(C)n1-c1ccccc1	43	1	0.7	30	0.6
CC(=O)N(CCO)Cc1cc2cc(C)cc(C)c2[nH]c1=O	1	1	0.9	8	1
COC(=O)c1cc(=O)n(Cc2ccc3c(c2)OCO3)c(=Nc2ccccc2)s1	17	1.2	0.3	68*	0.8
O=C1CCc2cc(S(=O)(=O)N3CCC(C(=O)NC4CCCCCCC4)CC3)ccc2N1	21	1.1	0.4	57*	0.8
COc1ccc(Cl)cc1S(=O)(=O)n1nnc2ccccc21	-1	1	1.1	-9	1
O=C1CCC(C(=O)OCc2ccccc2)N1 (stereo unspecified)	2	0.7	1	-1	1
Cc1ccc(C(C)C)c(OCCCN2C(=O)NC(C)(C)C2=O)c1	90*	1.2	0.5	54*	0.1
O=C(c1noc2c1CCc1ccccc1-2)N1CCOCC1	12	1.2	3.2*	-216	0.9
Cc1oc(C)c2c(=O)ccc3c(c12)OC(N)=C(C#N)C3c1ccccc1Cl (stereo unspecified)	22	1	0.5	53*	0.8
COCCCN1C(=O)c2[nH]nc(-c3cc(C)cc(C)c3O)c2C1c1ccc(O)c(OC)c1 (stereo unspecified)	87*	1.8	0.4	63*	0.1
CCOC(=O)CCNC(C)C1COc2ccccc2O1 (stereo unspecified)	8	0.9	1	0	0.9
CCN1C(=O)c2cccc3c(NC(=O)c4ccc(OC)c(OC)c4)ccc1c23	56*	1.4	0.3	66*	0.4
CCc1cc(=O)oc2c(C)c(OCC(=O)N3CCCc4ccccc43)ccc12	66*	1.6	0.1	94*	0.3
COc1ccc(/C=N/NC(=O)C(Cc2c[nH]c3ccccc23)NC(=O)OCC(C)C)cc1[N+](=O)[O-] (stereo unspecified)	-1	1.1	0.8	24	1
SMILES	CYP2C19 inhib	PLAP activator	CYP2C9 act	CYP2C9 inhib	CYP2C19 activ
Cc1ccc(S(=O)(=O)Nc2cccnc2)cc1	15	1.1	1	2	0.8
Cc1ccc(CNC(=O)CSc2c3c(nc4cc(Cl)ccc24)CCCC3)o1	80*	1.5	0.6	39	0.2
COc1c(S(=O)(=O)N2CCN(c3ccc(F)cc3)CC2)ccc(Cl)c1Cl	61*	0.8	0.9	14	0.4
Cc1ccc(Cn2cccc(NC(=O)c3ccco3)c2=O)cc1	72*	1.1	0.4	60*	0.3
CSc1nc(N(C)NC(=O)c2ccc(F)cc2)c2ccccc2n1	12	0.9	0.7	27	0.9
Nc1cccc(-c2nc3ccc(N)cc3s2)c1	80*	1	0.4	58*	0.2
Cc1cc(-c2nnc3n2N=C(C(C)(C)C)CS3)n[nH]1	9	1.2	1	0	0.9
CCCc1nnc(NC(=O)CCC(=O)N2CCCCC2CC)s1 (stereo unspecified)	10	1	1.1	-10	0.9
CC(C)(C)NC(=O)CN(C(=O)Cn1nnc(-c2ccccc2F)n1)c1cccc2c1CCCC2	57*	1.4	0.1	88*	0.4
CCNc1nc2[nH]c(=O)c3c(c2s1)OC(N)=C(C#N)C3c1ccc(C)cc1 (stereo unspecified)	-2	1	0.9	13	1
CCc1ccccc1N1CSC2=C(C#N)C(c3cc(OC)c(OC)cc3OC)CC(=O)N2C1 (stereo unspecified)	23	1.7	0.6	39	0.8
O=C1c2ccccc2C(=O)C1c1ccc2ccccc2n1	82*	0.7	0.3	74*	0.2
COCCn1c(N2CCN(c3ccc(OC)cc3)CC2)nc2c1c(=O)[nH]c(=O)n2C	61*	1.2	0.6	42	0.4
